Experiment [1] in a line: sensitizers of A549 cells to miR-34 induction, primary screen, imaging, A549 dox-inducible miR-34, nuclei and caspase counts (AID 1347080;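 active = compounds whose cell count with miR-34 switched on is under 0.7 times the count with it off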). Conditions: A549 miR-34 inducible, Hoechst nuclei count, 48 h.
Experiment [2] in a line: survival rescue of mitochondrial mutant cells in low glucose, primary screen, MELAS cybrids, Rieske KO mouse fibroblasts, CellTiter-Glo (AID 1508586;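 active = mean z-score across replicates of 1.96 or higher in either the MELAS or the Rieske mutant cell line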;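 also: z relative to plate mean and SD of compound and empty wells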).
The nature of experiment [3]: ovarian cancer cell viability with rucaparib, profiling panel, oncology-focused library, rucaparib conditional (AID 1508598). Conditions: patient-derived ovarian cancer cells, CellTiter-Glo viability, 144 h, stronger effect = lower value.
Where [4] appears, read: stronger effect = lower value, cell number ratio, induced over uninduced.
Setting [5] is: measured here: relative caspase fold change +Dox/-Dox.
Where [6] appears, read: measured here: total cells with miR-34 induction, stronger effect = lower value.
[7] abbreviates: measured here: total cells without miR-34 induction.
Setting [8] is: MELAS cybrid survival, CellTiter-Glo 48 h, stronger effect = higher value.
Where [9] appears, read: Rieske KO mouse fibroblast survival, CellTiter-Glo 72 h.
[10] abbreviates: at 0.000305 µM, OCI-C5x cells, with rucaparib 10 µM, 100% = cells with rucaparib alone.
[11] abbreviates: at 0.000305 µM, OCI-C5x cells, without rucaparib.
Setting [12] is: at 0.000305 µM, OCI-P5x cells, with rucaparib 20 µM, 100% = cells with rucaparib alone.
Setting [13] is: at 0.000305 µM, OCI-P5x cells, without rucaparib.
Setting [14] is: at 0.00122 µM, OCI-C5x cells, with rucaparib 10 µM, 100% = cells with rucaparib alone.
Setting [15] is: at 0.00122 µM, OCI-C5x cells, without rucaparib.
The mark [16] stands for this setting: at 0.00122 µM, OCI-P5x cells, with rucaparib 20 µM, 100% = cells with rucaparib alone.
Where [17] appears, read: at 0.00122 µM, OCI-P5x cells, without rucaparib.
Where [18] appears, read: at 0.00488 µM, OCI-C5x cells, with rucaparib 10 µM, 100% = cells with rucaparib alone.
Setting [19] is: at 0.00488 µM, OCI-C5x cells, without rucaparib.
[20] abbreviates: at 0.00488 µM, OCI-P5x cells, with rucaparib 20 µM, 100% = cells with rucaparib alone.
The mark [21] stands for this setting: at 0.00488 µM, OCI-P5x cells, without rucaparib.
[22] abbreviates: at 0.0195 µM, OCI-C5x cells, with rucaparib 10 µM, 100% = cells with rucaparib alone.
The mark [23] stands for this setting: at 0.0195 µM, OCI-C5x cells, without rucaparib.
The mark [24] stands for this setting: at 0.0195 µM, OCI-P5x cells, with rucaparib 20 µM, 100% = cells with rucaparib alone.
[25] abbreviates: at 0.0195 µM, OCI-P5x cells, without rucaparib.
Setting [26] is: at 0.0781 µM, OCI-C5x cells, with rucaparib 10 µM, 100% = cells with rucaparib alone.
Where [27] appears, read: at 0.0781 µM, OCI-C5x cells, without rucaparib.
The mark [28] stands for this setting: at 0.0781 µM, OCI-P5x cells, with rucaparib 20 µM, 100% = cells with rucaparib alone.
[29] abbreviates: at 0.0781 µM, OCI-P5x cells, without rucaparib.
Setting [30] is: at 0.313 µM, OCI-C5x cells, with rucaparib 10 µM, 100% = cells with rucaparib alone.
[31] abbreviates: at 0.313 µM, OCI-C5x cells, without rucaparib.
[32] abbreviates: at 0.313 µM, OCI-P5x cells, with rucaparib 20 µM, 100% = cells with rucaparib alone.
[33] abbreviates: at 0.313 µM, OCI-P5x cells, without rucaparib.
[34] abbreviates: at 1.25 µM, OCI-C5x cells, with rucaparib 10 µM, 100% = cells with rucaparib alone.
Setting [35] is: at 1.25 µM, OCI-C5x cells, without rucaparib.
Where [36] appears, read: at 1.25 µM, OCI-P5x cells, with rucaparib 20 µM, 100% = cells with rucaparib alone.
Setting [37] is: at 1.25 µM, OCI-P5x cells, without rucaparib.
Where [38] appears, read: at 5 µM, OCI-C5x cells, with rucaparib 10 µM, 100% = cells with rucaparib alone.
Setting [39] is: at 5 µM, OCI-C5x cells, without rucaparib.
Setting [40] is: at 5 µM, OCI-P5x cells, with rucaparib 20 µM, 100% = cells with rucaparib alone.
[41] abbreviates: at 5 µM, OCI-P5x cells, without rucaparib.

The source made the active and inactive calls.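 The calls were made as follows, unless noted: active = normalized viability below 100% at a tested concentration; inactive = the rest.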

For the molecule `CC(=O)C1=C(O)C=C2Oc3c(C(C)=O)c(O)c(C)c(O)c3[C@]2(C)C1=O`, the fold change was 0.866 (inactive) in experiment [1] (setting [4]) and 1.11 in experiment [1] (setting [5]). In addition, the cell count in experiment [1] (setting [6]) was found to be 5890; in experiment [1] (setting [7]), 6800. The z-score is -0.25 (inactive) in experiment [2] (setting [8]) and 0.769 in experiment [2] (setting [9]).

Take `CCCC(NC(=O)C(C#N)=Cc1cccc(Br)n1)c1ccccc1` (configuration not stated): the fold change is 0.929 (inactive) in experiment [1] (setting [4]) and 0.922 in experiment [1] (setting [5]). Further, the cell count was determined as 824 in experiment [1] (setting [6]) and 888 in experiment [1] (setting [7]). In addition, the z-score in experiment [2] (setting [8]) is 3.82 (active); in experiment [2] (setting [9]) it was -1.38.

For the molecule `CNCc1cc(-c2ccccc2F)n(S(=O)(=O)c2cccnc2)c1`, the results for the fold change in experiment [1] (setting [4]) and in experiment [1] (setting [5]) were 0.924 (inactive) and 0.437, respectively. The cell count in experiment [1] (setting [6]) amounted to 8460; in experiment [1] (setting [7]), 9150. Also, the z-score is -0.328 (inactive) in experiment [2] (setting [8]) and 0.241 in experiment [2] (setting [9]).

Take `Cn1nc(C(C)(C)C)cc1C(=O)NC(Cc1cccc(Cl)c1)C(=O)NCC#N` (configuration not stated): the fold change is 0.927 (inactive) in experiment [1] (setting [4]) and 0.462 in experiment [1] (setting [5]). In addition, the cell count in experiment [1] (setting [6]) was 7540; in experiment [1] (setting [7]), 8140. For the same molecule, the z-score is 0.131 (inactive) in experiment [2] (setting [8]) and 0.0966 in experiment [2] (setting [9]).

`CN(CC1COCCO1)S(=O)(=O)Nc1ccc2ccc3ncc(-c4cnn(C)c4)cc3c(=O)c2c1` (configuration not stated): the results for the fold change in experiment [1] (setting [4]) and in experiment [1] (setting [5]) were 0.745 (inactive) and 1.24, respectively. In addition, the values for the cell count in experiment [1] (setting [6]) and in experiment [1] (setting [7]) were 3290 and 4410, respectively. The figures for the z-score in experiment [2] (setting [8]) and in experiment [2] (setting [9]) were 4.55 (active) and 2.15, respectively.

Take `CC(C)CC(NC(=O)C(Cc1ccccc1)NC(=O)c1cnccn1)B(O)O` (configuration not stated): the fold change in experiment [1] (setting [4]) was 0.948 (inactive); in experiment [1] (setting [5]), 0.953. Further, the cell count in experiment [1] (setting [6]) was found to be 1020; in experiment [1] (setting [7]) it was 1080. The z-score in experiment [2] (setting [8]) was -0.496 (inactive); in experiment [2] (setting [9]), -2.5.

For the molecule `Cc1cc(C)c(-c2csc(NC(=O)c3ccccc3)n2)c(C)c1`, the fold change in experiment [1] (setting [4]) is 0.83 (inactive); in experiment [1] (setting [5]), 0.759. The cell count in experiment [1] (setting [6]) was 3610; in experiment [1] (setting [7]) it was 4340. For the same molecule, the results for the z-score in experiment [2] (setting [8]) and in experiment [2] (setting [9]) were -0.374 (inactive) and 0.994, respectively. In addition, the viability in experiment [3] (setting [10]) was 97.8% (active); in experiment [3] (setting [11]), 101% (inactive); in experiment [3] (setting [12]), 104% (inactive); in experiment [3] (setting [13]) it was 97.3% (active); in experiment [3] (setting [14]), 113% (inactive); in experiment [3] (setting [15]), 97.2% (active). Moreover, the viability in experiment [3] (setting [16]) was 101% (inactive); in experiment [3] (setting [17]), 104% (inactive); in experiment [3] (setting [18]), 108% (inactive); in experiment [3] (setting [19]), 107% (inactive); in experiment [3] (setting [20]), 103% (inactive); in experiment [3] (setting [21]), 104% (inactive). The viability in experiment [3] (setting [22]) is 104% (inactive); in experiment [3] (setting [23]), 96.2% (active); in experiment [3] (setting [24]), 103% (inactive); in experiment [3] (setting [25]) it was 105% (inactive); in experiment [3] (setting [26]), 111% (inactive); in experiment [3] (setting [27]), 105% (inactive). Besides, the viability was 105% (inactive) in experiment [3] (setting [28]); 102% (inactive) in experiment [3] (setting [29]); 111% (inactive) in experiment [3] (setting [30]); 103% (inactive) in experiment [3] (setting [31]); 104% (inactive) in experiment [3] (setting [32]); 101% (inactive) in experiment [3] (setting [33]). Also, the viability in experiment [3] (setting [34]) is 113% (inactive); in experiment [3] (setting [35]) it was 104% (inactive); in experiment [3] (setting [36]), 103% (inactive); in experiment [3] (setting [37]), 100% (active); in experiment [3] (setting [38]) it was 99.6% (active); in experiment [3] (setting [39]), 113% (inactive). In addition, the viability in experiment [3] (setting [40]) is 86.6% (active); in experiment [3] (setting [41]) it was 95.6% (active).

`Cc1cc([N+](=O)[O-])ccc1NS(=O)(=O)c1cc(Cl)ccc1Cl`: the fold change in experiment [1] (setting [4]) was 0.984 (inactive); in experiment [1] (setting [5]), 0.518. Moreover, the cell count was 3670 in experiment [1] (setting [6]) and 3730 in experiment [1] (setting [7]). Besides, the results for the z-score in experiment [2] (setting [8]) and in experiment [2] (setting [9]) were -0.622 (inactive) and -3.52, respectively. Moreover, the viability in experiment [3] (setting [10]) was 116% (inactive); in experiment [3] (setting [11]) it was 110% (inactive); in experiment [3] (setting [12]), 74.5% (active); in experiment [3] (setting [13]), 83.8% (active); in experiment [3] (setting [14]) it was 122% (inactive); in experiment [3] (setting [15]), 118% (inactive). The viability is 65.9% (active) in experiment [3] (setting [16]); 73.5% (active) in experiment [3] (setting [17]); 120% (inactive) in experiment [3] (setting [18]); 111% (inactive) in experiment [3] (setting [19]); 62.7% (active) in experiment [3] (setting [20]); 74.6% (active) in experiment [3] (setting [21]). Further, the viability in experiment [3] (setting [22]) is 118% (inactive); in experiment [3] (setting [23]), 110% (inactive); in experiment [3] (setting [24]), 65.1% (active); in experiment [3] (setting [25]), 76.4% (active); in experiment [3] (setting [26]) it was 122% (inactive); in experiment [3] (setting [27]), 121% (inactive). Moreover, the viability in experiment [3] (setting [28]) is 99.2% (active); in experiment [3] (setting [29]) it was 101% (inactive); in experiment [3] (setting [30]), 109% (inactive); in experiment [3] (setting [31]), 115% (inactive); in experiment [3] (setting [32]), 101% (inactive); in experiment [3] (setting [33]), 99.3% (active). Besides, the viability in experiment [3] (setting [34]) is 102% (inactive); in experiment [3] (setting [35]), 123% (inactive); in experiment [3] (setting [36]), 96.3% (active); in experiment [3] (setting [37]), 89.4% (active); in experiment [3] (setting [38]) it was 99.8% (active); in experiment [3] (setting [39]), 87% (active). In addition, the viability in experiment [3] (setting [40]) is 91.1% (active); in experiment [3] (setting [41]), 70.2% (active).

Consider `CC(C)NCCCn1c(Sc2cc3c(cc2I)OCO3)nc2c(N)ncnc21`, for which the fold change in experiment [1] (setting [4]) is 1.06 (inactive); in experiment [1] (setting [5]) it was 0.435. Moreover, the cell count in experiment [1] (setting [6]) came to 2580; in experiment [1] (setting [7]), 2430. Also, the z-score in experiment [2] (setting [8]) is 3.04 (active); in experiment [2] (setting [9]), -0.929. Further, the viability in experiment [3] (setting [10]) is 125% (inactive); in experiment [3] (setting [11]) it was 112% (inactive); in experiment [3] (setting [12]) it was 95.1% (active); in experiment [3] (setting [13]) it was 94.7% (active); in experiment [3] (setting [14]), 129% (inactive); in experiment [3] (setting [15]), 108% (inactive). Also, the viability in experiment [3] (setting [16]) was 102% (inactive); in experiment [3] (setting [17]), 94.3% (active); in experiment [3] (setting [18]), 119% (inactive); in experiment [3] (setting [19]) it was 107% (inactive); in experiment [3] (setting [20]), 99.8% (active); in experiment [3] (setting [21]), 98.3% (active). For the same molecule, the viability is 126% (inactive) in experiment [3] (setting [22]); 122% (inactive) in experiment [3] (setting [23]); 101% (inactive) in experiment [3] (setting [24]); 97.9% (active) in experiment [3] (setting [25]); 139% (inactive) in experiment [3] (setting [26]); 127% (inactive) in experiment [3] (setting [27]). In addition, the viability in experiment [3] (setting [28]) was 105% (inactive); in experiment [3] (setting [29]) it was 107% (inactive); in experiment [3] (setting [30]) it was 143% (inactive); in experiment [3] (setting [31]) it was 60.7% (active); in experiment [3] (setting [32]), 15.7% (active); in experiment [3] (setting [33]), 9.78% (active).

For the origin of these results see PubChem BioAssay.
